In assay [1] the target is T1, Ephrin type-A receptor 3 (Homo sapiens) (UniProt P29320).
T1 sequence (whole entry): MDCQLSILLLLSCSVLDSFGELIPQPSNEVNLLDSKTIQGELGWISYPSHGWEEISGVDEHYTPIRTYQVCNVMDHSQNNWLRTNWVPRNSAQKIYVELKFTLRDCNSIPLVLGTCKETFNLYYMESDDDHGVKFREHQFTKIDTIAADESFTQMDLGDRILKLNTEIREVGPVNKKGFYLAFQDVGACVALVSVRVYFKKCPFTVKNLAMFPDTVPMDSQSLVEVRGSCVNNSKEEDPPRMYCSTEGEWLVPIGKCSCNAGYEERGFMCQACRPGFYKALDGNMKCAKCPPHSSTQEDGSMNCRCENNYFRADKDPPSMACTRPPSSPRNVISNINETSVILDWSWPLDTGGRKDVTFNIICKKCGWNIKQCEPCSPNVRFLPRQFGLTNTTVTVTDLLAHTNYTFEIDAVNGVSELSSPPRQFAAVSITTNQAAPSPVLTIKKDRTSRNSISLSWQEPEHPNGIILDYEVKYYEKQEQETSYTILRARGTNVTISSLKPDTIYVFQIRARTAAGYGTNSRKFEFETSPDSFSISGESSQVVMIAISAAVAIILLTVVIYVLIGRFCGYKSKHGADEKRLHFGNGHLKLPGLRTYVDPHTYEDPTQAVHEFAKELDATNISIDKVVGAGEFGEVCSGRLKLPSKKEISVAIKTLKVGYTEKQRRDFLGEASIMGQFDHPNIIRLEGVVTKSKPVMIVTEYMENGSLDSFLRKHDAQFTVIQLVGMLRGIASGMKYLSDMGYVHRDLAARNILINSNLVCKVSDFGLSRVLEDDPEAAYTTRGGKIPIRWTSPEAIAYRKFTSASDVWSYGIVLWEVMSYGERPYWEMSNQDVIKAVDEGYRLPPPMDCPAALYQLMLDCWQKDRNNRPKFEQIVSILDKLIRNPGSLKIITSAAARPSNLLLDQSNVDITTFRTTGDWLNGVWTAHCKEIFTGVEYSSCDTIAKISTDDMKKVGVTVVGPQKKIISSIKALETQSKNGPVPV
The settings on record: at 1 µM.

Assay [2] addresses T1, Ephrin type-A receptor 3 (Homo sapiens). The settings on record: at 10 µM.
Assay [3] deals with T2, Ephrin type-B receptor 1 (Homo sapiens) (UniProt P54762).
T2 sequence (whole entry): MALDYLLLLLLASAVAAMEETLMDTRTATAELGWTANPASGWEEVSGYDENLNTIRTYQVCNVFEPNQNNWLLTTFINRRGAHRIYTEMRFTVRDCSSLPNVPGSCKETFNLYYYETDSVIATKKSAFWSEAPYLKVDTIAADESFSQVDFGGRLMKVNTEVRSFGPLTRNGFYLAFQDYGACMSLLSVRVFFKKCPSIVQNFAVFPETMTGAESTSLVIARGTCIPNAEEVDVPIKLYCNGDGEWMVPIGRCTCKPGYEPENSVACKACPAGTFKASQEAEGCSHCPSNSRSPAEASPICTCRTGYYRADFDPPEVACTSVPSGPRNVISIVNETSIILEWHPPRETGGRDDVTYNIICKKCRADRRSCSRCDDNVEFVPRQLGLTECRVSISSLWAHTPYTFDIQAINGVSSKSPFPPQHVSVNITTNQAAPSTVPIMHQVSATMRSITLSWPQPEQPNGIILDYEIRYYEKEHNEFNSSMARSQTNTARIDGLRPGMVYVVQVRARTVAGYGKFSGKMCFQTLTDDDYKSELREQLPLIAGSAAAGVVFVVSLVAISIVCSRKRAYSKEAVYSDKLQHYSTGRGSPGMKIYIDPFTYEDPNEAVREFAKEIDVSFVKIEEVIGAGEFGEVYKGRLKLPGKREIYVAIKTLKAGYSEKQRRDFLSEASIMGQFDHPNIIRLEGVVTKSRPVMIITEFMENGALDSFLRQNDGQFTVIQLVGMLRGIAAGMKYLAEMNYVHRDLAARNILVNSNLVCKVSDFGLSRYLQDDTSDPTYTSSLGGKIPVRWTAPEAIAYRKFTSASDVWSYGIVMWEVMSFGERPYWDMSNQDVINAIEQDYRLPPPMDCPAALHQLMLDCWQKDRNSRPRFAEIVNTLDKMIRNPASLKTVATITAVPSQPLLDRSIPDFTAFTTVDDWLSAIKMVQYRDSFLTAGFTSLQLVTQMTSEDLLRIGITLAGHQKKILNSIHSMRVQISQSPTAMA
The settings on record: at 1 µM.

The target in assay [4] is T3, Dual specificity tyrosine-phosphorylation-regulated kinase 2 (Homo sapiens) (UniProt Q92630).
T3 sequence (whole entry): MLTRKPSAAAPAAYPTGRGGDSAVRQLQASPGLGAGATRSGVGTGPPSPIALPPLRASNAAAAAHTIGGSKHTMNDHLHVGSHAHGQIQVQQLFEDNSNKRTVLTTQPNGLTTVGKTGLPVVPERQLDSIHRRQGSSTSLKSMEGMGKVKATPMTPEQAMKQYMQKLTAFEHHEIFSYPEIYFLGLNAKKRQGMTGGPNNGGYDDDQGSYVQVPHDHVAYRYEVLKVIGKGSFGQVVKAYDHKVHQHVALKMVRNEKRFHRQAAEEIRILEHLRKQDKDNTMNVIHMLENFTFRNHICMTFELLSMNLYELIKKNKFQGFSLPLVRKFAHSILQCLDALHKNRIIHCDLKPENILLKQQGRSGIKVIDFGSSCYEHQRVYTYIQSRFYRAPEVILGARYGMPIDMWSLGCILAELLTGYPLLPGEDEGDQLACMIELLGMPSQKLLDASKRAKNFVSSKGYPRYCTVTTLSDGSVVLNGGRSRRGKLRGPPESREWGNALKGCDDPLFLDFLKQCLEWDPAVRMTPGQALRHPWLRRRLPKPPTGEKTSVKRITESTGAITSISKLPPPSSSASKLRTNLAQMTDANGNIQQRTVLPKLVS
The settings on record: at 1 µM.

For assay [5], the target named is T3, Dual specificity tyrosine-phosphorylation-regulated kinase 2 (Homo sapiens). The settings on record: at 10 µM.
Assay [6] concerns the target T4, Ephrin type-A receptor 1 (Homo sapiens) (UniProt P21709).
T4 sequence (whole entry): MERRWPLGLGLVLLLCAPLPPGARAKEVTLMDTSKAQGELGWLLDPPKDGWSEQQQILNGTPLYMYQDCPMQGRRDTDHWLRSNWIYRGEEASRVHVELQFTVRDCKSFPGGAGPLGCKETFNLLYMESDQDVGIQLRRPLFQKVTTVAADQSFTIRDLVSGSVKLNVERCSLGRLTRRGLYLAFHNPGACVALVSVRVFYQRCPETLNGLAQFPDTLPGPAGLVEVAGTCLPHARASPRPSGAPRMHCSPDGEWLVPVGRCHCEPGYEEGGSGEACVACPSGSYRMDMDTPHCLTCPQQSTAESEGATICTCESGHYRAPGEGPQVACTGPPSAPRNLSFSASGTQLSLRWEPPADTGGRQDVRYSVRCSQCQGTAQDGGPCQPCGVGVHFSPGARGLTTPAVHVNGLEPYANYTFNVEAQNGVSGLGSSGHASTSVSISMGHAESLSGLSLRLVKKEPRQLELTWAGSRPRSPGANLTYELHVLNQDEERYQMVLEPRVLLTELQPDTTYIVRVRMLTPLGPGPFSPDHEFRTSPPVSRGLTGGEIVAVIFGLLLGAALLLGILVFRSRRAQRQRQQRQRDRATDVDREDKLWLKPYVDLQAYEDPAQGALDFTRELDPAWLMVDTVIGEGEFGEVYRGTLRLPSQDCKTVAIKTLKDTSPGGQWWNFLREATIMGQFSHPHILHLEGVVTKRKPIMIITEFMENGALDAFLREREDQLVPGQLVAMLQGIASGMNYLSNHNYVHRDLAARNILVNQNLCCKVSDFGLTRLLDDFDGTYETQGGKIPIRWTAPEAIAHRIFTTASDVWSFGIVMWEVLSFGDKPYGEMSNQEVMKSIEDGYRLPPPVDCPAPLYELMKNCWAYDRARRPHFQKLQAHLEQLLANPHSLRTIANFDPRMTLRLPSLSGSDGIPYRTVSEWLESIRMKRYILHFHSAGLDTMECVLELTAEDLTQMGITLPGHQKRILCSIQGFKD
The settings on record: at 1 µM.

Assay [7] has as its target T4, Ephrin type-A receptor 1 (Homo sapiens). The settings on record: at 10 µM.
Assay [8] concerns the target Ephrin type-A receptor 2 (Homo sapiens) (UniProt P29317). The settings on record: at 1 µM.
Assay [9] has as its target Ephrin type-A receptor 4 (Homo sapiens) (UniProt P54764). The settings on record: at 1 µM.
The target is the same in assay [10]. The settings on record: at 10 µM.
In assay [11] the target is Ephrin type-A receptor 5 (Homo sapiens) (UniProt P54756). The settings on record: at 1 µM.
The target is the same in assay [12]. The settings on record: at 10 µM.
Assay [13] addresses Ephrin type-A receptor 7 (Homo sapiens) (UniProt Q15375). The settings on record: at 1 µM.
Assay [14] shares this target. The settings on record: at 10 µM.
The target in assay [15] is T5, Ephrin type-A receptor 8 (Homo sapiens) (UniProt P29322).
T5 sequence (whole entry): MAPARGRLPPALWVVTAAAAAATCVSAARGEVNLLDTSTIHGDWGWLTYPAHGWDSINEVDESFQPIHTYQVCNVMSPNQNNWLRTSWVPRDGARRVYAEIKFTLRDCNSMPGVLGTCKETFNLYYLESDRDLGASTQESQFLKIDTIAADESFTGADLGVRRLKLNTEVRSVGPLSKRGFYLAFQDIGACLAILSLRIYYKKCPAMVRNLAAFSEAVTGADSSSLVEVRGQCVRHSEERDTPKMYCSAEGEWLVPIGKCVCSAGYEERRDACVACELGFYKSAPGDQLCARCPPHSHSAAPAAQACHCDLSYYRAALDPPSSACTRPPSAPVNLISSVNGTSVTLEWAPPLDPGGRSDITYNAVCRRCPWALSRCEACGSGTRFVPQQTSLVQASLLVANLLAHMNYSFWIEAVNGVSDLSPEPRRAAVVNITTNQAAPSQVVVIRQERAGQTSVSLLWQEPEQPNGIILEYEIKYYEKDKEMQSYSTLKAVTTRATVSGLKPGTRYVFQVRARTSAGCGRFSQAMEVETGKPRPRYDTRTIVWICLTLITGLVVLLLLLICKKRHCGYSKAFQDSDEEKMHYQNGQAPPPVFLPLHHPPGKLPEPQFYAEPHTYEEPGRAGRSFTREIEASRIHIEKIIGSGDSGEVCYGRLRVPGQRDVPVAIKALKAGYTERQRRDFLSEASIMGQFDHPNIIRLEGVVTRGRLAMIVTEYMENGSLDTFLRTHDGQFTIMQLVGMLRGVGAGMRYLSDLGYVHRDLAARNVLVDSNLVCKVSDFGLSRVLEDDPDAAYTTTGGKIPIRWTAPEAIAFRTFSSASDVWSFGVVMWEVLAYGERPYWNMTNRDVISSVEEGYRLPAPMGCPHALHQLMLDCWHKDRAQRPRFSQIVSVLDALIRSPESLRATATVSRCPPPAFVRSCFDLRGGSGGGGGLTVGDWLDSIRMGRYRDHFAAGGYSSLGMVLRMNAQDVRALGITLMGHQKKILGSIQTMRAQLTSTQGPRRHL
The settings on record: at 1 µM.

Assay [16] concerns the target T5, Ephrin type-A receptor 8 (Homo sapiens). The settings on record: at 10 µM.
Assay [17] addresses T6, Serine/threonine-protein kinase 17A (Homo sapiens) (UniProt Q9UEE5).
T6 sequence (whole entry): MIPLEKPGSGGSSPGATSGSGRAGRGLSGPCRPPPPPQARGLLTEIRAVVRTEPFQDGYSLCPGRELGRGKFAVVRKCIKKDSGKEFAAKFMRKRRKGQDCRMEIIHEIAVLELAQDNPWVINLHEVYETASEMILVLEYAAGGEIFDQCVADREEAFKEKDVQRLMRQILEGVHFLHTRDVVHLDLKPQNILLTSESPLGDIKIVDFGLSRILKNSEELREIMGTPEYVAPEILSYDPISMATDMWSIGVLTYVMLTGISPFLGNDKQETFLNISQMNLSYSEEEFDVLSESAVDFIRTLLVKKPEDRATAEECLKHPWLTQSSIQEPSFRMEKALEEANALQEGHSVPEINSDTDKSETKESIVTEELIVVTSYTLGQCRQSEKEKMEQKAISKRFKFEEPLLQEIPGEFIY
The settings on record: at 10 µM.

The target in assay [18] is Ephrin type-A receptor 2 (Homo sapiens) (UniProt P29317). The settings on record: at 10 µM.
Ephrin type-A receptor 2 (Homo sapiens), sequence (P29317 whole entry): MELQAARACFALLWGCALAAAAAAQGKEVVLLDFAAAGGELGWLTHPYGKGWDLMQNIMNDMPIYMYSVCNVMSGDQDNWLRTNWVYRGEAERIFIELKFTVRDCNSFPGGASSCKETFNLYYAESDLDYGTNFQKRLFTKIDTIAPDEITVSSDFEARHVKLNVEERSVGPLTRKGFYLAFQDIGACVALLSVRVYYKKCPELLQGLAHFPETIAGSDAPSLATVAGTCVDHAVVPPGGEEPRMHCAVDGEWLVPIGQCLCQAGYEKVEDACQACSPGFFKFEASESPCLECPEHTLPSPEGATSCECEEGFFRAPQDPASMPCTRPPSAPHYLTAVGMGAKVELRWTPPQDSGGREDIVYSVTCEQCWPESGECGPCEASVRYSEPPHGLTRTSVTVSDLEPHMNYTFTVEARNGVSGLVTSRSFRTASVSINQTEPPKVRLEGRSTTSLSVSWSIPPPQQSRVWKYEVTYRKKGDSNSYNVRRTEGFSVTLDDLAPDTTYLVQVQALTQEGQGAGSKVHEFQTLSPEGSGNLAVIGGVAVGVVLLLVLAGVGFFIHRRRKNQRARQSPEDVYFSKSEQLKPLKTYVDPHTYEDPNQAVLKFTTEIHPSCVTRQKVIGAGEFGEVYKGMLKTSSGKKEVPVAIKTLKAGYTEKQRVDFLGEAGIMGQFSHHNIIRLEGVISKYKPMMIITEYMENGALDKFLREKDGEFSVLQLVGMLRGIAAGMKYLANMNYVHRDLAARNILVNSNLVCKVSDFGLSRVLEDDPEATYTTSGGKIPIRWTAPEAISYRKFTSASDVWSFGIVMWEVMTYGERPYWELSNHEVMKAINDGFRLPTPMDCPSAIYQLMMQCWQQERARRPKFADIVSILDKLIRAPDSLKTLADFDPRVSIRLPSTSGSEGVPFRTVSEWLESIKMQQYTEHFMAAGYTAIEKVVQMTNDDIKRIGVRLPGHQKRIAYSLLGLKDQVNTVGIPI

Ephrin type-A receptor 5 (Homo sapiens), sequence (P54756 whole entry): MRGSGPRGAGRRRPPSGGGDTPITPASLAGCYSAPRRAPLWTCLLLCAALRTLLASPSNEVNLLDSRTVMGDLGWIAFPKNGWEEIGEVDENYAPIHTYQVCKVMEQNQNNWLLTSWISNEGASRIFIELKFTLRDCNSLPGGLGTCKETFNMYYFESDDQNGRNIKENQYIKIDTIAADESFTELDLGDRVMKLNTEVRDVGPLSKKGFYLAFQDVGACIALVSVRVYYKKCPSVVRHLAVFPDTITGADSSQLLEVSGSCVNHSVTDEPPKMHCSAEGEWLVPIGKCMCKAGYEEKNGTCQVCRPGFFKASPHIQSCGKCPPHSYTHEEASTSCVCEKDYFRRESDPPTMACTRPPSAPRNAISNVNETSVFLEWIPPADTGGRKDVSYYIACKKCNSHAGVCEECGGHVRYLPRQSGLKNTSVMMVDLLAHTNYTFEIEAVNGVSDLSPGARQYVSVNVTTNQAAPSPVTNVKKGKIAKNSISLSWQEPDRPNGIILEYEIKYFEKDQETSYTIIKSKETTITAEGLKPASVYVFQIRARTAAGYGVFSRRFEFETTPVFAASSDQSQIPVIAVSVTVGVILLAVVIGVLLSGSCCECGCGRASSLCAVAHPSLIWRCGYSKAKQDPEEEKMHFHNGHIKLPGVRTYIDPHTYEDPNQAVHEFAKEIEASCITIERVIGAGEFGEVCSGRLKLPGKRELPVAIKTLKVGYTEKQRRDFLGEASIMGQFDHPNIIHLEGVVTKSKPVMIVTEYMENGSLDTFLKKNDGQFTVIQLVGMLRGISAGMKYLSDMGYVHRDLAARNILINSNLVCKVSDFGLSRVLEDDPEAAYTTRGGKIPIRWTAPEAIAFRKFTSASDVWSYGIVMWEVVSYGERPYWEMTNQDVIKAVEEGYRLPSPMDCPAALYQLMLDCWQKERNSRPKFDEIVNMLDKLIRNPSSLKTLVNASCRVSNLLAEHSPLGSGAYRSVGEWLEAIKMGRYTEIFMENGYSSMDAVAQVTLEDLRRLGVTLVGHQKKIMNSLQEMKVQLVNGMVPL
Ephrin type-A receptor 4 (Homo sapiens), sequence (P54764 whole entry): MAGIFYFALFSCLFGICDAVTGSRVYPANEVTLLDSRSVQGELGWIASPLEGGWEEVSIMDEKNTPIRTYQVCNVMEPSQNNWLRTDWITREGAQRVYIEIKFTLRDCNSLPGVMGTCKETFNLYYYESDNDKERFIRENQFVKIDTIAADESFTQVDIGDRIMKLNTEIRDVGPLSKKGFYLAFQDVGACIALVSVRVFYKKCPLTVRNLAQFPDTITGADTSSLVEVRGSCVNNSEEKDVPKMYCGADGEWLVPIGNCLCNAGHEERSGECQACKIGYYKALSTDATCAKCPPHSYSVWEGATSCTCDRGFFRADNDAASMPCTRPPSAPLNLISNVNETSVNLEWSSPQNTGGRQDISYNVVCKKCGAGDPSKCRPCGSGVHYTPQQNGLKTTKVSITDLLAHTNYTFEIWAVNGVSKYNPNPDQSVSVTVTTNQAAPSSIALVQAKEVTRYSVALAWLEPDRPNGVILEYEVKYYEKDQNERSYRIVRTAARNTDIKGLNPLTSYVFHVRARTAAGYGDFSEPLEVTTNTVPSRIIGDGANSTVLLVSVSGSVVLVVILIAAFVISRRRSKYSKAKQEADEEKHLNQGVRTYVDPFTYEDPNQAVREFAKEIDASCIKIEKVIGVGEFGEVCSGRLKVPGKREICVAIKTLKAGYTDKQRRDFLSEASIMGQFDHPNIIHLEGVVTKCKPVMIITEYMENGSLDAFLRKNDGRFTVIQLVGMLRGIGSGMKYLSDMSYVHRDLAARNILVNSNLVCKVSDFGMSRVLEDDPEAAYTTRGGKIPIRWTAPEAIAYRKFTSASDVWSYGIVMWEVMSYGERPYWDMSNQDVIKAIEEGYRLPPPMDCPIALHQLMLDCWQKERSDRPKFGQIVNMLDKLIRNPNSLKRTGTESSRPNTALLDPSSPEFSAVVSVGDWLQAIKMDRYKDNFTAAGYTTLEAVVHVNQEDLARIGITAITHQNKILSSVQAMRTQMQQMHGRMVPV
Ephrin type-A receptor 7 (Homo sapiens), sequence (Q15375 28-998 limits assumed): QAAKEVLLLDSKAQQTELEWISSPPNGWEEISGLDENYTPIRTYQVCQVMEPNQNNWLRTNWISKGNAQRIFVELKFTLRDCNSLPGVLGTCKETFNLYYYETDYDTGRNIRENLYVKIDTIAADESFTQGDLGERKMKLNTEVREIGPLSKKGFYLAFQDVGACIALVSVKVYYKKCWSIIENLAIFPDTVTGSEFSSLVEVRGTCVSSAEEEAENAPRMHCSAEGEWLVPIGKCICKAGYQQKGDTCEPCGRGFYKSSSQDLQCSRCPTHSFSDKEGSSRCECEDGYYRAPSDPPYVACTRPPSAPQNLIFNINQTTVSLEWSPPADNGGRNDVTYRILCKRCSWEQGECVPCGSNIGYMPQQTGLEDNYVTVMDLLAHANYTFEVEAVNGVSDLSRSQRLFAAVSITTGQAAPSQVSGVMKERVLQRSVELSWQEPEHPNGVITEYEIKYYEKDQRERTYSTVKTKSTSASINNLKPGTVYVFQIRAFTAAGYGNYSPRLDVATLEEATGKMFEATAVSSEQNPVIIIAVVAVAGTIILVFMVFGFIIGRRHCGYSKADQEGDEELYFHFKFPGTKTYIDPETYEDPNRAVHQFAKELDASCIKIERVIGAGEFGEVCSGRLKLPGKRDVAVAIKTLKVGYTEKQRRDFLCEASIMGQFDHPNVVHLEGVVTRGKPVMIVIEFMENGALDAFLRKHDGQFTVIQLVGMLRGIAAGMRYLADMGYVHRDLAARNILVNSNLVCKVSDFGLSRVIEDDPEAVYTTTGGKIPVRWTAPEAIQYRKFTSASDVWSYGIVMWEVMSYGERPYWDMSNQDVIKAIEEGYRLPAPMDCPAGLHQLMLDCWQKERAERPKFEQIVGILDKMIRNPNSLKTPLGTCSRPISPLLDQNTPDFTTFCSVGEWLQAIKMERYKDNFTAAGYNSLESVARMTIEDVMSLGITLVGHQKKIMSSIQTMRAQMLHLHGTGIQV

Usually residual activity stands for the signal under treatment as a percentage of the control signal. `NC(=O)c1ccc(-c2nc(-c3ccc4c(c3)OCCO4)c(-c3ccccn3)[nH]2)cc1`: the residual activity in [1] was 100%; in assay [2], 94%; in [3], 93%.

Consider `O=C(CCCc1ccc(-c2ccccc2F)cc1)Nc1ccc(O)cc1`, for which the residual activity in assay [4] was 105%; in assay [5] it was 91%; in assay [6], 93%; in [7], 86%; in [8], 97%; in [1], 99%. Further, the residual activity in assay [2] stood at 111%; in assay [9], 108%; in assay [10] it was 96%; in [11], 111%; in assay [12] it was 106%; in assay [13], 102%. Also, the residual activity came to 104% in assay [14], 103% in [15] and 94% in assay [16].

As to `Nc1nc(Nc2ccc(S(N)(=O)=O)cc2)nn1C(=O)c1c(F)cccc1F`, the residual activity in assay [17] came out at 47%; in assay [6] it was 58%; in [7] it was 6%; in assay [18] it was 39%; in [9] it was 108%; in assay [10], 95%. In addition, the residual activity in assay [11] came out at 103%; in assay [12], 73%; in assay [13], 52%; in assay [14] it was 8%; in assay [16], 55%; in assay [3], 78%.

Regarding `CC(C)(C)c1nc2c3ccc(F)cc3c3c(=O)[nH]ccc3c2[nH]1`, the residual activity in [17] amounted to 0%; in [6], 74%; in assay [8], 103%; in [18] it was 103%; in assay [1] it was 99%; in [2], 72%. In addition, the residual activity in [15] and in assay [16] was 103% each time.

These data come from ChEMBL document CHEMBL2218924, “A broad activity screen in support of a chemogenomic map for kinase signalling research and drug discovery” (Biochem J, 2013).
